Results taken from the supplement of paper PMC11732987, “Enantioselective OTUD7B fragment discovery through chemoproteomics screening and high-throughput optimisation” (Communications Chemistry, 2025).

Tests used:
Assay in all cases: log2 ratio of Biotin-Ahx-Ub-VS probe labelling (fragment/DMSO); higher = less target engagement (more negative = stronger competition), active = hit call of the paper (q ≤ 0.05, log2 ratio ≤ -1)
Details in all cases: compound concentration: 200 uM; treatment time: 3 h
USP9X = USP9X (UniProt Q93008)
How it was run: (§1)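 In triplicate, 495 µg of HEK293T lysate per sample was incubated with fragment at 200 µM or vehicle for 3 h. Biotin-Ahx-Ub-VS was then added to 0.5 µM final for 1 h, and labelled DUBs were captured with NeutrAvidin, digested with LysC and trypsin, and measured by diaPASEF LC-MS/MS. Data are average log2 fragment/vehicle ratios by unpaired t-test from global-median-normalised Spectronaut label-free quantities, restricted to proteins with ≥2 unique peptides.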

UniProt O00487 = biological target: UniProt O00487
How it was run: as §1

UniProt O00507 = biological target: UniProt O00507
How it was run: as §1

UniProt P51784 = biological target: UniProt P51784
How it was run: as §1

UniProt Q5T2D3 = biological target: T1, UniProt Q5T2D3
T1 sequence (whole entry): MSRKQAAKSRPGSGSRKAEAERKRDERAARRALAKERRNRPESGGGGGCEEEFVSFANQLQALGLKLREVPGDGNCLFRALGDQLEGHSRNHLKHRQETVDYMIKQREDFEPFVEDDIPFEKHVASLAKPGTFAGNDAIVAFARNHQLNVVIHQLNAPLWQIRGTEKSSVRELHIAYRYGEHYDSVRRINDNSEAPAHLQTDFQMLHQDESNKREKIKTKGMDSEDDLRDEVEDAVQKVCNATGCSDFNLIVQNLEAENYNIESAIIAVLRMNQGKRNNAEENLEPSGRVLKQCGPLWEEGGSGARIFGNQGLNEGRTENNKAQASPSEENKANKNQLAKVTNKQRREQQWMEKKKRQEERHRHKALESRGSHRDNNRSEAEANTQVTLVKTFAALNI
How it was run: as §1

UniProt Q8TE49 = biological target: T2, UniProt Q8TE49
T2 sequence (whole entry): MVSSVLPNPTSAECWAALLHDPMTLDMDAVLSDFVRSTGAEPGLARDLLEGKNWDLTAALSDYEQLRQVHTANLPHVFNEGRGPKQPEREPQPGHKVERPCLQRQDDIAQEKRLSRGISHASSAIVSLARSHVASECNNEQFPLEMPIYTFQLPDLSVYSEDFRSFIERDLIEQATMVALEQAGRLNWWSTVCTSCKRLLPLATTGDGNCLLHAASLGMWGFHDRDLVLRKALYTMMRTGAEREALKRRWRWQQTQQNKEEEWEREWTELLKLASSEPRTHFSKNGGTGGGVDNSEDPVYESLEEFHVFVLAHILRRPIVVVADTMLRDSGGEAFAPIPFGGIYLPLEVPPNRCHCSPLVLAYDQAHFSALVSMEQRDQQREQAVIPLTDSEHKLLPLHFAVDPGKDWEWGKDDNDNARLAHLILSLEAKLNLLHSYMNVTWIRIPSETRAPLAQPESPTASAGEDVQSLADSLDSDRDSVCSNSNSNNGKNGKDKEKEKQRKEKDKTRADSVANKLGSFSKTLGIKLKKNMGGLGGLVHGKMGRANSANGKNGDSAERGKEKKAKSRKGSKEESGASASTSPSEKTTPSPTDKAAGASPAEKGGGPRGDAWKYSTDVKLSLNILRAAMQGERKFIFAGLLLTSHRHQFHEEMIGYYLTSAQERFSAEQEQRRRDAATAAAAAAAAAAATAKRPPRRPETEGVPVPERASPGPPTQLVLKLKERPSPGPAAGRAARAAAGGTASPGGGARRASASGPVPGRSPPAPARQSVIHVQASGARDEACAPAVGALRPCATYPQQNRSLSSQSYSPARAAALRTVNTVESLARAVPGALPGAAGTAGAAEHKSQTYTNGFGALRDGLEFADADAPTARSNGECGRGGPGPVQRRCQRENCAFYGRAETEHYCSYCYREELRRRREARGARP
How it was run: as §1

UniProt Q9P2H5 = biological target: T3, UniProt Q9P2H5
T3 sequence (whole entry): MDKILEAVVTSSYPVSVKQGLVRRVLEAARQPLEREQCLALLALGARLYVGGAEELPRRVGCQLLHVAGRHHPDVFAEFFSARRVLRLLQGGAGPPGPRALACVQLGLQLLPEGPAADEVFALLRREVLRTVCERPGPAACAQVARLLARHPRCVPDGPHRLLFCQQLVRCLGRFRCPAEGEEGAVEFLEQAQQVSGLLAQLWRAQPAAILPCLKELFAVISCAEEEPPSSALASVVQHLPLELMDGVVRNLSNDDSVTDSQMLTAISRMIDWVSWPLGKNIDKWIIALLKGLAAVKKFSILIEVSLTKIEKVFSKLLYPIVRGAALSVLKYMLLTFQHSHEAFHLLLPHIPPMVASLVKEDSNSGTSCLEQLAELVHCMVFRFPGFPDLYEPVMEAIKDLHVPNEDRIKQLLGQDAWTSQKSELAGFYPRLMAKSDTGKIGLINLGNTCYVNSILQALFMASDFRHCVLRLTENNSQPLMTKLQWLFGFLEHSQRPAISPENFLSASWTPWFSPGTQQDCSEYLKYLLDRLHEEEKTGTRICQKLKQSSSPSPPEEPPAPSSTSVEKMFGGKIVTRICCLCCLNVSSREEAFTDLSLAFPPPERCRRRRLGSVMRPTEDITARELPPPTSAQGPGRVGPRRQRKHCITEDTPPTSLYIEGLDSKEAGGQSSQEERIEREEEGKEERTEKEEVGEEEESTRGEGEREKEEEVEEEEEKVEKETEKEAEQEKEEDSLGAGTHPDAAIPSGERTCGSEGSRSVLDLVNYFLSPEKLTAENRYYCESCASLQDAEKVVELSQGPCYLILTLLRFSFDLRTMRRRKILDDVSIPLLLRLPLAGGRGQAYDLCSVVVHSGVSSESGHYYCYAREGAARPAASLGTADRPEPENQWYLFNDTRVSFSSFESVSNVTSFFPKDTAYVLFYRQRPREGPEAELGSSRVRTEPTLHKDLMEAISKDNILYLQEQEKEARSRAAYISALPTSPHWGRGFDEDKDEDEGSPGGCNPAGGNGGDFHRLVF
How it was run: as §1

UniProt Q9UGI0 = biological target: T4, UniProt Q9UGI0
T4 sequence (whole entry): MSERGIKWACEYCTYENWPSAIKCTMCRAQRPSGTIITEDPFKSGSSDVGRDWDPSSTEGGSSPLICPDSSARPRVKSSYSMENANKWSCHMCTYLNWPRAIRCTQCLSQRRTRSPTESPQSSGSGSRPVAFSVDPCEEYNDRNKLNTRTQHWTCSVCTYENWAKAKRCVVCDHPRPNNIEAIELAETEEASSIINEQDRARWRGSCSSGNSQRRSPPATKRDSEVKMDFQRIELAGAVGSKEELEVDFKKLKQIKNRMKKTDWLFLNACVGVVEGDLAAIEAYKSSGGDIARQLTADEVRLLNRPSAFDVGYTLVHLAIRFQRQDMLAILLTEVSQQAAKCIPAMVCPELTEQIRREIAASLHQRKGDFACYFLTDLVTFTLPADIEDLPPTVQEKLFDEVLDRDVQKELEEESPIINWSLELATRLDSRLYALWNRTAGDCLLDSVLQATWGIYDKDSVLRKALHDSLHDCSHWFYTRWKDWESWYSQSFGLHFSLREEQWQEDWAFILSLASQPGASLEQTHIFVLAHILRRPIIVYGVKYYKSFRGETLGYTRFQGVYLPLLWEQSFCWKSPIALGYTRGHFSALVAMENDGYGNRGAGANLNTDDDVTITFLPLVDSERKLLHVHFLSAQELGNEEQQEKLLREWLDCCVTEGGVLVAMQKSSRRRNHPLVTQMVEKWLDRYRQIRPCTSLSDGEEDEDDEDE
How it was run: as §1

YOD1 = biological target: T5, YOD1 (UniProt Q5VVQ6)
T5 sequence (whole entry): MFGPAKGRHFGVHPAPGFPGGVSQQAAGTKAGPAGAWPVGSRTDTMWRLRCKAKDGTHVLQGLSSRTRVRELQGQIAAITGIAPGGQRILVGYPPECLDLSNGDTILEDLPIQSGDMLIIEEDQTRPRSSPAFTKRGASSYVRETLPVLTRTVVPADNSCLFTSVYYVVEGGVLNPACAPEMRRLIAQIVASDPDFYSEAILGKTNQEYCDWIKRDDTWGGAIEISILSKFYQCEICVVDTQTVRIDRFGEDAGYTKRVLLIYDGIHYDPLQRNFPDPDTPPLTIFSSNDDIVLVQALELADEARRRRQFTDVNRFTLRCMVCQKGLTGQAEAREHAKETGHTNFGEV
How it was run: as §1

Measured: log2 ratio of Biotin-Ahx-Ub-VS probe labelling

UniProt O00507, sequence (O00507 whole entry): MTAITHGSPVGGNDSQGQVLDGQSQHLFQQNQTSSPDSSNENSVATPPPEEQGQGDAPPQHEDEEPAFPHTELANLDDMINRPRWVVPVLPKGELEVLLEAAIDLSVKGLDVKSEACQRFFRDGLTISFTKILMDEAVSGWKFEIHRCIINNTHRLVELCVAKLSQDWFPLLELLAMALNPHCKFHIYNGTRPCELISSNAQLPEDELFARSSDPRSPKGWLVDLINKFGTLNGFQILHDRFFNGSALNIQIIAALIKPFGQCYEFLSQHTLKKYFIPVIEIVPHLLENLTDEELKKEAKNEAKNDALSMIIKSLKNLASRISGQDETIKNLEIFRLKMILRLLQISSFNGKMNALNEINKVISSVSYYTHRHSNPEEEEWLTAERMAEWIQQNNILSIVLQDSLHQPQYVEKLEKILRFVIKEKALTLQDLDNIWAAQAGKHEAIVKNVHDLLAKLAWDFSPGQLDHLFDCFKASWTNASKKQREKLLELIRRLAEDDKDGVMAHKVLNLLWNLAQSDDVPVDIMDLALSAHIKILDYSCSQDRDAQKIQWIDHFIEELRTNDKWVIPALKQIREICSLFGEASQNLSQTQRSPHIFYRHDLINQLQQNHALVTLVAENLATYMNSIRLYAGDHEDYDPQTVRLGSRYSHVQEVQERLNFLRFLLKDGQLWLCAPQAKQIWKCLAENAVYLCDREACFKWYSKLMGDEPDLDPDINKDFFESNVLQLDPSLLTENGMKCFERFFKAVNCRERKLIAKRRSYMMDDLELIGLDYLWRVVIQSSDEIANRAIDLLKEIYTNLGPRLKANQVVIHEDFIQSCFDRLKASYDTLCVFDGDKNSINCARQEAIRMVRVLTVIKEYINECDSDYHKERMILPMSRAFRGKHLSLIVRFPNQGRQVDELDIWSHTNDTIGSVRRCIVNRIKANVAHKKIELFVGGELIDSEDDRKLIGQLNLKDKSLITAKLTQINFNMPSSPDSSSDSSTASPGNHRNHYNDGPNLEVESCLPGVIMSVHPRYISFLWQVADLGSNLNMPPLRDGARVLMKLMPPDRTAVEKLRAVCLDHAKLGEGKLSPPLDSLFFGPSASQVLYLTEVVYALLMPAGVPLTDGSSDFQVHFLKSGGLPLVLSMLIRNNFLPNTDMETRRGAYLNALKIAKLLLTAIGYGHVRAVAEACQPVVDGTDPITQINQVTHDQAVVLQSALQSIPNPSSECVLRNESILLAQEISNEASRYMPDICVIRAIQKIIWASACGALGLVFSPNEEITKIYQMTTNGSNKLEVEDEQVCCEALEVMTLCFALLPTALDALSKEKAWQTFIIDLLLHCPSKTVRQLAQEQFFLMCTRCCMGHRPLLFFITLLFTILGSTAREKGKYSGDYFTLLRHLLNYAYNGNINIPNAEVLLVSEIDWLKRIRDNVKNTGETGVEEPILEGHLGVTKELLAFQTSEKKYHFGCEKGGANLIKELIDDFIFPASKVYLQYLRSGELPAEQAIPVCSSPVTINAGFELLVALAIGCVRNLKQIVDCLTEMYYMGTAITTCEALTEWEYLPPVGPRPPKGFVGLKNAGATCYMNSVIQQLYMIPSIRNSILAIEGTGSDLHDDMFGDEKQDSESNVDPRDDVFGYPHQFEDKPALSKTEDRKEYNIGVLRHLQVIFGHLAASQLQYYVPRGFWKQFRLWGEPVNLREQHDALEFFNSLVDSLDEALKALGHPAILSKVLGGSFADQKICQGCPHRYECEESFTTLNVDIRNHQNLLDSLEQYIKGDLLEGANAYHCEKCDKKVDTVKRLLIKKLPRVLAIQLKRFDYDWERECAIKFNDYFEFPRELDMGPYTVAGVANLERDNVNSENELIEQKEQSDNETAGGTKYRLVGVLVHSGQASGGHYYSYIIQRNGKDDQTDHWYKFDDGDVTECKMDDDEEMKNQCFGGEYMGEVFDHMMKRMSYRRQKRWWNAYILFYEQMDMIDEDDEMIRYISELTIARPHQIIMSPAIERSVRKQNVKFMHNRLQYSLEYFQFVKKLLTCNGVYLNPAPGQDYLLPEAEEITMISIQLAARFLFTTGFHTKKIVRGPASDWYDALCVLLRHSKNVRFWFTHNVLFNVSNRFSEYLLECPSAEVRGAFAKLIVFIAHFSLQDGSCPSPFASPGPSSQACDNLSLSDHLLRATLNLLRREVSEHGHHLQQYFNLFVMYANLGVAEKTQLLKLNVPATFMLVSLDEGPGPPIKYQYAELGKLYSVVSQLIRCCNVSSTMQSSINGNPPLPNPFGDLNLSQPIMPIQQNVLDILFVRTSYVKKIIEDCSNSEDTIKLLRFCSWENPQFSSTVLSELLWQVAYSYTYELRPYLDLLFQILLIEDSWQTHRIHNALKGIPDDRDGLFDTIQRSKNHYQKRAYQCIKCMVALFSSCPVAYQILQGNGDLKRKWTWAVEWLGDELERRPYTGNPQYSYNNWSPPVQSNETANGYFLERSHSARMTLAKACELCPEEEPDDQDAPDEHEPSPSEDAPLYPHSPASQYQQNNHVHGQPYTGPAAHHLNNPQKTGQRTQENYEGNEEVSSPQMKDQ
UniProt P51784, sequence (P51784 whole entry): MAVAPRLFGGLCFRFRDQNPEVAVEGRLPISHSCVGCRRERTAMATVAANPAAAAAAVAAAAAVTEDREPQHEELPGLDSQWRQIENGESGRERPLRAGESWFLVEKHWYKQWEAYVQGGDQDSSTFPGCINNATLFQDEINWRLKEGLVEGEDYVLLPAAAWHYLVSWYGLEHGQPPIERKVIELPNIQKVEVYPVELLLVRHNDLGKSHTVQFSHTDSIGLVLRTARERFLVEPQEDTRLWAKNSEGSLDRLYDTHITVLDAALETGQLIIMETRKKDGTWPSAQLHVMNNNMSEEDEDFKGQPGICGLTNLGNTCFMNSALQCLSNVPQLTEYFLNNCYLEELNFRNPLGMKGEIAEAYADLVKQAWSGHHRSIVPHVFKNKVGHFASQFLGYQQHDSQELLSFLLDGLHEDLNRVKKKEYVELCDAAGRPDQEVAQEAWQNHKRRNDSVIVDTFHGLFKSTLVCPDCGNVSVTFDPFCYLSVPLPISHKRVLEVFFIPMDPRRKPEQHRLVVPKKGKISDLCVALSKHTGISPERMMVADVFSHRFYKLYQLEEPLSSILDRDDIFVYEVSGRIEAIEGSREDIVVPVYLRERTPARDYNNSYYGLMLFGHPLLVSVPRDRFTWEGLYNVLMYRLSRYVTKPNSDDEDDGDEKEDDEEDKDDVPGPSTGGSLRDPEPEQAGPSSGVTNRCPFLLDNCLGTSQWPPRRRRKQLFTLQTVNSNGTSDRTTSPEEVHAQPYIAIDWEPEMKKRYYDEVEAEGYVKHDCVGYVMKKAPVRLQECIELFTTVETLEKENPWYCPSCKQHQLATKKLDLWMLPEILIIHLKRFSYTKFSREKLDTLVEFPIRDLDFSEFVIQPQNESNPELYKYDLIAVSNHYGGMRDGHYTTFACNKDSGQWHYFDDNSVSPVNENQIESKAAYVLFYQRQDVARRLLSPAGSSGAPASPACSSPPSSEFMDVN
UniProt O00487, sequence (O00487 whole entry): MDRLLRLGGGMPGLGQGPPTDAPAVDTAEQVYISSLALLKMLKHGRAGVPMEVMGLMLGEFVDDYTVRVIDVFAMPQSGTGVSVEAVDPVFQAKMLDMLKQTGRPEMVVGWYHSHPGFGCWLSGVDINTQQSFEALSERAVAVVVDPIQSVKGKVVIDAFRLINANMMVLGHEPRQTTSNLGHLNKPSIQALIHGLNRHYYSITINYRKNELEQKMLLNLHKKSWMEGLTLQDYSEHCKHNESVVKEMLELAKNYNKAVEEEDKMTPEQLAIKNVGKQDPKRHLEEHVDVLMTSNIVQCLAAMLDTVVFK

O=C(CCl)N1CCC2(CCC(O)CC2)CC1
inactive: USP9X -0.156 | UniProt O00487 0.0439 | UniProt O00507 0.0905 | UniProt P51784 0.0738 | UniProt Q5T2D3 -0.238 | UniProt Q8TE49 -0.64 | UniProt Q9P2H5 -0.118 | UniProt Q9UGI0 -0.316 | YOD1 0.0256
